The values that follow come from PubChem BioAssay (NCATS).

Results filed as inconclusive are left out. A call without a number means that no potency is given here. Activity calls are given as the source filed them. The call rests on the fitted dose curve; in most records, active means well fitted cell-killing curve with a large enough effect; inconclusive means small, poorly fitted or top-dose-only effect, or effect the other way; inactive means no such curve, though single readings can be large or run the other way.
Potency means the concentration at half of the fitted maximal effect.

A short description of this assay: Quantitative High-Throughput drug screen in 47 multiple myeloma cell lines against the NCATS MIPE library collection: KMS26_JCRB cell viability assay (AID 1918975). Further: nearly all actives have a fitted effect of over 45% in size. The conditions noted are these: KMS26 myeloma cells viability, CellTiter-Glo ATP, 48 h; series mostly up to 45.8 µM. The text has this: PI: Beverly A. Mock Ph.D.
Laboratory of Cancer Biology and Genetics,
Center for Cancer Research, National Cancer Institute,
National Institute of Health, Bethesda, Maryland
Drug resistance and disease progression are common in multiple myeloma (MM) patients, underscoring the need for new therapeutic combinations. […] We hypothesized that effective combinations would reduce MYC expression and enhance p16 activity. […] These preclinical data identify potentially useful drug combinations for evaluation in drug-resistant MM and reveal potential mechanisms of combined drug sensitivity.
Described herein is the primary MIPE qHTS used to cherrypick compounds. Validated compounds were then further tested for potential synergistic activiy.
[1] Peat TJ, Gaikwad SM, Dubois W, Gyabaah-Kessie N, Zhang S, Gorjifard S, Phyo Z, Andres M, Hughitt VK, Simpson RM, Miller MA, Girvin AT, Taylor A, Williams D, D'Antonio N, Zhang Y, Rajagopalan A, Flietner E, Wilson K, Zhang X, Shinn P, Klumpp-Thomas C, McKnight C, Itkin Z, Chen L, Kazandijian D, Zhang J, Michalowski AM, Simmons JK, Keats J, Thomas CJ, Mock BA. Drug combinations identified by high-throughput screening promote cell cycle transition and upregulate Smad pathways in myeloma. Cancer Lett. 2023 Aug 1;568:216284. doi: 10.1016/j.canlet.2023.216284. Epub 2023 Jun 24. PMID: 37356470; PMCID: PMC10408729.
SEQUENCE No. (e.g., 1, 2, 3, etc.); […] (e.g., Cells, Incubation, Reagent, etc.); VALUE and DESCRIPTION.
1; Cells; 5 uL; white, solid bottom 1536-well Greiner assay plate.
2; Compounds; 23 nL; Kalypsis pin tool (Wako USA) equipped with a 1536-well pin head to transfer to the assay plates.
3; Incubation; 48 hours; 37C incubation.
4; Reagent;5uL; CellTiter Glo (Promega).
5; Detector; 425V; Luminescence; Viewlux PerkinElmer.
NOTES (numbers refer to Sequence numbers above)
1. The cell-based screening methods employed in this study were like those previously published. Briefly, the corresponding myeloma cell lines were screened in 1,536-well plates with 500 cells, 5-uL per well for inhibition of cell viability (assessed by measuring ATP levels with CellTiterGlo).
2. NCATS MIPE 4.0 library of approved and investigational drugs were added using the Kalypsis pin tool. Wells treated with DMSO only for 100% viability and media only wells for 0% viability were used as controls.
3. The assay plates were covered and incubated for 48 hours in a 37C, 5% CO2 incubator with controlled humidity.
4. After 48 hours, CellTilter-GloTM luminescent substrate mix (Promega) reagent was added to the assay plate and plates we incubated for 5 min at room temperature.
5. Signal was measured as median relative luminescence units on a ViewLux (PerkinElmer) multiplate reader.
[1] Heske CM, Davis MI, Baumgart JT, Wilson K, Gormally MV, Chen L, Zhang X, Ceribelli M, Duveau DY, Guha R, Ferrer M, Arnaldez FI, Ji J, Tran HL, Zhang Y, Mendoza A, Helman LJ, Thomas CJ. Matrix Screen Identifies Synergistic Combination of PARP Inhibitors and Nicotinamide Phosphoribosyltransferase (NAMPT) Inhibitors in Ewing Sarcoma. Clin Cancer Res. 2017 Dec 1;23(23):7301-7311. doi: 10.1158/1078-0432.CCR-17-1121. Epub 2017 Sep 12. PMID: 28899971; PMCID: PMC6636827.
A general note: ATP-based viability assays read luminescence as a measure of living cells.
Regarding `c1ccc([C@H]2CN3CCSC3=N2)cc1`, the Potency entry was “inactive”.

Take `COc1cc2nccc(Oc3ccc(NC(=O)NC4CC4)c(Cl)c3)c2cc1C(N)=O`: the Potency is 23.5 µM (active).

On to `COc1nc(-c2ccc3c(c2)OCO3)n(-c2ccc(NC(=O)CSc3ccccc3)cc2)n1`, for which the Potency was 11.8 µM (active).

Regarding `COc1ccc(-c2ccc3c(N4CCOC[C@H]4C)nc(N4CCOC[C@H]4C)nc3n2)cc1CO`, the Potency is 4.69 µM (active).

Consider `COCCNCCCn1c(C(=O)CF)c(-c2ccc(C)cc2)c2c(N)ncnc21`, for which the Potency result was “inactive”.

`CCOc1cc(N2CCC(O)CC2)ccc1Nc1ncc2c(n1)N(C)c1ccccc1C(=O)N2C`: the Potency was 4.18 µM (active).

`N[C@@H]1CONC1=O`: the Potency result was “inactive”.

On to `CC(C)(N)C(=O)N[C@H](COCc1ccccc1)C(=O)N1CCC2(CC1)CN(S(C)(=O)=O)c1ccccc12`, for which the Potency was 0.0264 µM (active).

For `Cc1cc2c(C(C)C)c(O)c(O)c(C=O)c2c(O)c1-c1c(C)cc2c(C(C)C)c(O)c(O)c(C=O)c2c1O`, the Potency was 14.8 µM (active).

On to `COc1ccccc1[C@H](c1cccc2ccccc12)[C@@](C)(C#N)C(=O)N1CCC(c2cccc(C(F)(F)F)c2)CC1`, for which the Potency was 7.43 µM (active).

Regarding `Oc1ccc(C2CNCCc3c2cc(O)c(O)c3Cl)cc1` (stereo not given), the Potency was 1.32 µM (active).

Consider `Cc1ccc(-n2nc(C(C)(C)C)cc2NC(=O)Nc2ccc(OCCN3CCOCC3)c3ccccc23)cc1`, for which the Potency is 26.4 µM (active).

Turning to `O=C1CCc2cc(OCCCCc3nnnn3C3CCCCC3)ccc2N1`, the Potency entry is “inactive”.

`Cc1cnc(NC(=O)C2=C(O)c3ccccc3S(=O)(=O)N2C)s1`: the Potency entry was “inactive”.

Turning to `CC(C)OC(=O)C1=CN(C(=O)c2ccc(F)c(F)c2)CC(C)(C)c2c1[nH]c1ccccc21`, the Potency entry was “inactive”.

On to `Cc1cccc(-c2nn(C(=S)Nc3ccccc3)cc2-c2ccnc3ccccc23)n1`, for which the Potency is 6.62 µM (active).

As for `Cc1[nH]c(=O)c(C#N)cc1-c1ccncc1`, the Potency entry was “inactive”.

As for `Cn1cnc2c(F)c(Nc3ccc(Br)cc3Cl)c(C(=O)NOCCO)cc21`, the Potency was 7.43 µM (active).

For `Cc1csc(NC(=O)c2sc3nc4c(c(C(F)(F)F)c3c2N)CCC4)n1`, the Potency entry is “inactive”.

On to `CCOC(=O)C1=C[C@]2(CC)CCCN3CCc4c(n1c1ccccc41)[C@@H]32`, for which the Potency is 26.4 µM (active).

Regarding `CC(C=CC1=C(C)CCCC1(C)C)=CC=CC(C)=CC(=O)O`, the Potency entry is “inactive”.

Turning to `Nc1cccc(S(=O)(=O)N2CCCN(S(=O)(=O)c3ccc4c(c3)OCCO4)CC2)c1`, the Potency result was “inactive”.

Turning to `COc1ccc(COc2cc3oc(=O)c4cc(C(C)O)ccc4c3cc2OC)cc1` (stereo not given), the Potency is 11.8 µM (active).

Consider `NCCCC(N)(C(=O)O)C(F)F` (stereo not given), for which the Potency entry is “inactive”.

For `Nc1ncnc2nc(-c3ccc(N4CCOCC4)nc3)cc(-c3cccc(Br)c3)c12`, the Potency entry is “inactive”.

Turning to `OC(CCN1CCCCC1)(c1ccccc1)C1CC2C=CC1C2` (stereo not given), the Potency entry is “inactive”.

As for `CC(C[N+](C)(C)C)OC(N)=O` (stereo not given), the Potency result is “inactive”.

Turning to `COc1ccccc1-c1cccc(-c2c(O)c3cc(C#N)c(Cl)cc3[nH]c2=O)c1`, the Potency result is “inactive”.

As to `Oc1cccc(-c2nc(N3CCOCC3)c3oc4ncccc4c3n2)c1`, the Potency was 0.215 µM (active).

`Nc1nc2[nH]cc(CCc3ccc(C(=O)N[C@@H](CCC(=O)O)C(=O)O)cc3)c2c(=O)[nH]1`: the Potency result is “inactive”.

On to `CCOc1ccc(Cc2cc([C@@H]3O[C@H](CO)[C@@H](O)[C@H](O)[C@@H]3O)ccc2Cl)cc1`, for which the Potency entry is “inactive”.

In the case of `CNC[C@H](O)c1cccc(O)c1`, the Potency entry was “inactive”.

For `CCCCNc1cc(C(=O)O)cc(S(N)(=O)=O)c1Oc1ccccc1`, the Potency entry was “inactive”.

With `O=c1[nH]c(-c2ccc(C(F)(F)F)cc2)nc2c1CSCC2`, the Potency is 3.72 µM (active).

As for `O=C1[C@H](Cc2ccc(O)cc2)N2C(=O)CCN(C(=O)NCc3ccccc3)[C@H]2CN1Cc1cccc2ccccc12`, the Potency is 7.43 µM (active).

Regarding `Cc1cc(Nc2nc(N[C@@H](C)c3ncc(F)cn3)ncc2Cl)n[nH]1`, the Potency is 26.4 µM (active).

With `O=S(=O)(N=Cc1c(O)ccc2ccccc12)c1cccs1`, the Potency is 16.6 µM (active).

Regarding `OC(CN1CCC(Cc2ccc(F)cc2)CC1)c1ccc(Cl)cc1` (stereo not given), the Potency result was “inactive”.

For `CC(C)NCC(O)COc1ccc(COCCOC(C)C)cc1` (stereo not given), the Potency entry is “inactive”.

Regarding `Cc1cc([C@@H](C)Nc2ccccc2C(=O)O)c2nc(N3CCOCC3)cc(=O)n2c1`, the Potency is 27 µM (active).
